Experimental data as given in PubChem BioAssay AID1159580 (chemical genetic matrix, 2015).
Where “and” joins values, the source holds several entries; their conditions need not be identical. Identical values can stand only once. Out of some 5,500 compounds screened, about 2,000 (36%) were called active. Inconclusive results (about 18%) are left out. No stated cut-off is given here; in the data, active means normalized growth mostly below about 0.91 (no sharp cut-off); inconclusive means no clear call, values can overlap the other calls; inactive means mostly above about 0.92. This is one part of the list.

Assay: chemical genetic growth profiling, strain panel (AID 1159580);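 further: tested at 20 µM; growth read once vehicle control cultures reached saturation at 30 °C; 1 = growth at the plate median or of vehicle wells; lower values mean less growth of the strain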
Conditions: growth OD

Measured: normalized growth

O=C1C(=O)c2ccccc2C(O)=C1C1CCC(c2ccc(Cl)cc2)CC1 (configuration not stated)
active: S. cerevisiae deletion strains, locus YNL307C, strain MCK1, active compounds read low 0.836
inactive: S. cerevisiae deletion strains, locus YAL013W, strain DEP1, active compounds read low 1.01 | S. cerevisiae deletion strains, locus YBR021W, strain FUR4, active compounds read low 0.992 | S. cerevisiae deletion strains, locus YBR229C, strain ROT2, active compounds read low 0.985 | S. cerevisiae deletion strains, locus YCL029C, strain bik1, active compounds read low 0.992 | S. cerevisiae deletion strains, locus YDL035C, strain GPR1, active compounds read low 0.993 | S. cerevisiae deletion strains, locus YDL074C, strain BRE1, active compounds read low 0.975 | S. cerevisiae deletion strains, locus YDL101C, strain DUN1, active compounds read low 0.996 | S. cerevisiae deletion strains, locus YDL134C, strain PPH21, active compounds read low 0.983 | S. cerevisiae deletion strains, locus YDL185W, strain tfp1, active compounds read low 1.01 | S. cerevisiae deletion strains, locus YDL192W, strain arf1, active compounds read low 0.997 | S. cerevisiae deletion strains, locus YDR101C, strain arx1, active compounds read low 0.991 | S. cerevisiae deletion strains, locus YDR150W, strain NUM1, active compounds read low 1.01 | S. cerevisiae deletion strains, locus YDR162C, strain NBP2, active compounds read low 0.997 | S. cerevisiae deletion strains, locus YDR318W, strain mcm21, active compounds read low 0.98 | S. cerevisiae deletion strains, locus YDR388W, active compounds read low 0.981 | S. cerevisiae deletion strains, locus YDR502C, strain sam2, active compounds read low 1 | S. cerevisiae deletion strains, locus YEL061C, strain CIN8, active compounds read low 0.996 | S. cerevisiae deletion strains, locus YER110C, active compounds read low 0.991 | S. cerevisiae deletion strains, locus YER155C, strain BEM2, active compounds read low 0.983 | S. cerevisiae deletion strains, locus YER167W, strain BCK2, active compounds read low 1.01 | S. cerevisiae deletion strains, locus YGL078C, strain dbp3, active compounds read low 1 | S. cerevisiae deletion strains, locus YGL086W, strain mad1, active compounds read low 0.988 | S. cerevisiae deletion strains, locus YGL248W, strain PDE1, active compounds read low 0.998 | S. cerevisiae deletion strains, locus YGR078C, strain PAC10, active compounds read low 0.996 | S. cerevisiae deletion strains, locus YGR135W, strain pre9, active compounds read low 0.991 | S. cerevisiae deletion strains, locus YGR229C, strain SMI1, active compounds read low 1 | S. cerevisiae deletion strains, locus YGR252W, strain gcn5, active compounds read low 0.946 | S. cerevisiae deletion strains, locus YHR030C, strain SLT2, active compounds read low 0.998 and 1.01 | S. cerevisiae deletion strains, locus YHR079C, strain IRE1 (second series), active compounds read low 0.987 | S. cerevisiae deletion strains, locus YHR079C, strain IRE1, active compounds read low 1.01 | S. cerevisiae deletion strains, locus YHR094C, strain hxt1, active compounds read low 0.98 | S. cerevisiae deletion strains, locus YHR129C, strain ARP1, active compounds read low 0.988 | S. cerevisiae deletion strains, locus YHR200W, strain rpn10, active compounds read low 0.981 | S. cerevisiae deletion strains, locus YIL066C, strain RNR3, active compounds read low 0.989 | S. cerevisiae deletion strains, locus YIL073C, strain SPO22, active compounds read low 0.884 | S. cerevisiae deletion strains, locus YIL125W, strain kgd1, active compounds read low 0.996 | S. cerevisiae deletion strains, locus YIR030C, strain dcg1, active compounds read low 0.997 | S. cerevisiae deletion strains, locus YJL095W, strain BCK1, active compounds read low 0.949 and 1.01 | S. cerevisiae deletion strains, locus YJL134W, strain LCB3, active compounds read low 0.988 | S. cerevisiae deletion strains, locus YJL168C, strain set2, active compounds read low 0.977 | S. cerevisiae deletion strains, locus YJL187C, strain SWE1 (second series), active compounds read low 0.992 | S. cerevisiae deletion strains, locus YJR043C, strain POL32, active compounds read low 1 | S. cerevisiae deletion strains, locus YJR066W, strain TOR1, active compounds read low 0.963 | S. cerevisiae deletion strains, locus YJR075W, strain HOC1, active compounds read low 0.996 | S. cerevisiae deletion strains, locus YKL009W, strain mrt4, active compounds read low 0.997 | S. cerevisiae deletion strains, locus YKL068W, active compounds read low 0.997 | S. cerevisiae deletion strains, locus YKL085W, strain MDH1 (second series), active compounds read low 0.989 | S. cerevisiae deletion strains, locus YKL085W, strain MDH1, active compounds read low 0.989 | S. cerevisiae deletion strains, locus YKL190W, strain CNB1, active compounds read low 0.99 | S. cerevisiae deletion strains, locus YKR001C, strain vps1, active compounds read low 0.947 | S. cerevisiae deletion strains, locus YLR039C, strain RIC1, active compounds read low 0.876 | S. cerevisiae deletion strains, locus YLR058C, strain SHM2, active compounds read low 0.988 | S. cerevisiae deletion strains, locus YLR102C, strain apc9, active compounds read low 0.988 | S. cerevisiae deletion strains, locus YLR113W, strain HOG1, active compounds read low 1.05 | S. cerevisiae deletion strains, locus YLR262C, strain YPT6, active compounds read low 0.936 | S. cerevisiae deletion strains, locus YLR268W, strain sec22, active compounds read low 0.972 | S. cerevisiae deletion strains, locus YLR330W, strain CHS5, active compounds read low 0.988 | S. cerevisiae deletion strains, locus YLR342W, strain FKS1 (second series), active compounds read low 0.951 | S. cerevisiae deletion strains, locus YLR371W, strain rom2, active compounds read low 1 | S. cerevisiae deletion strains, locus YLR418C, strain cdc73, active compounds read low 0.987 | S. cerevisiae deletion strains, locus YML016C, strain PPZ1, active compounds read low 0.969 | S. cerevisiae deletion strains, locus YML032C, strain rad52, active compounds read low 1.01 | S. cerevisiae deletion strains, locus YML124C, strain tub3, active compounds read low 0.994 | S. cerevisiae deletion strains, locus YMR078C, strain ctf18, active compounds read low 0.974 | S. cerevisiae deletion strains, locus YMR223W, strain ubp8, active compounds read low 0.981 | S. cerevisiae deletion strains, locus YMR263W, strain SAP30, active compounds read low 0.999 | S. cerevisiae deletion strains, locus YMR307W, strain GAS1, active compounds read low 0.924 | S. cerevisiae deletion strains, locus YNL067W, strain RPL9B, active compounds read low 0.997 | S. cerevisiae deletion strains, locus YNL128W, strain TEP1, active compounds read low 1.01 | S. cerevisiae deletion strains, locus YNL153C, strain GIM3, active compounds read low 0.989 | S. cerevisiae deletion strains, locus YNL183C, strain NPR1, active compounds read low 0.977 | S. cerevisiae deletion strains, locus YNL233W, strain BNI4, active compounds read low 0.987 | S. cerevisiae deletion strains, locus YNL250W, strain rad50, active compounds read low 0.997 | S. cerevisiae deletion strains, locus YNL271C, strain bni1, active compounds read low 0.991 | S. cerevisiae deletion strains, locus YNL298W, strain CLA4, active compounds read low 0.996 | S. cerevisiae deletion strains, locus YNL322C, strain KRE1, active compounds read low 1 | S. cerevisiae deletion strains, locus YNR052C, strain pop2, active compounds read low 0.982 | S. cerevisiae deletion strains, locus YOL006C, strain TOP1, active compounds read low 0.903 | S. cerevisiae deletion strains, locus YOL012C, strain htz1 1.05 | S. cerevisiae deletion strains, locus YOL147C, strain pex11, active compounds read low 0.986 | S. cerevisiae deletion strains, locus YOR061W, strain CKA2, active compounds read low 0.98 | S. cerevisiae deletion strains, locus YOR069W, strain VPS5, active compounds read low 0.991 | S. cerevisiae deletion strains, locus YOR136W, strain idh2, active compounds read low 1 | S. cerevisiae deletion strains, locus YOR144C, strain elg1, active compounds read low 0.988 | S. cerevisiae deletion strains, locus YOR184W, strain ser1, active compounds read low 0.984 | S. cerevisiae deletion strains, locus YOR231W, strain MKK1, active compounds read low 1.03 | S. cerevisiae deletion strains, locus YOR316C, strain cot1, active compounds read low 0.991 | S. cerevisiae deletion strains, locus YPL055C, strain LGE1, active compounds read low 0.996 | S. cerevisiae deletion strains, locus YPL241C, strain CIN2, active compounds read low 0.997 | S. cerevisiae deletion strains, locus YPL256C, strain CLN2, active compounds read low 1.03 | S. cerevisiae deletion strains, locus YPR119W, strain clb2, active compounds read low 0.984 | S. cerevisiae deletion strains, locus YPR141C, strain kar3, active compounds read low 1 | S. cerevisiae deletion strains, locus YPR163C, strain tif3, active compounds read low 0.993 | S. cerevisiae deletion strains, locus YPR167C, strain met16, active compounds read low 0.995 | S. cerevisiae deletion strains, strain wtn01, active compounds read low 0.998 | S. cerevisiae strains, strain wild type, active compounds read low 0.999
